The panel holds about 79,000 compounds, 15% with a hit somewhere; the sample as a whole holds those more often. Rule as the data show it: active = growth inhibition above about 70%; inactive = the rest.
Experiments:
[1] = NCI Yeast Anticancer Drug Screen. Data for the rad50 strain (AID 155);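 also: 0% = growth of vehicle-only cultures of the same strain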; conditions: S. cerevisiae rad50 strain growth inhibition; at 50.0 µM; stronger effect = higher value
How it was run: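 Inhibition values express reduced yeast growth in compound-treated cultures relative to vehicle-treated controls.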

[2] = NCI Yeast Anticancer Drug Screen. Data for the mec2-1 strain (AID 157); conditions: S. cerevisiae mec2-1 strain, at 50.0 µM, stronger effect = higher value
How it was run: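 Each compound was tested on mec2-1 yeast, a strain altered in DNA damage repair or cell cycle control. Growth inhibition is reported relative to vehicle.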

[3] = NCI Yeast Anticancer Drug Screen. Data for the mlh1 rad18 strain (AID 175); conditions: S. cerevisiae mlh1 rad18 strain growth inhibition; at 50.0 µM; stronger effect = higher value
How it was run: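 Inhibition values reflect reduced growth of mutant yeast versus vehicle-treated controls following compound exposure; the mutations affect DNA damage repair.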

[4] = NCI Yeast Anticancer Drug Screen. Data for the sgs1 mgt1 strain (AID 161);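 also: 0% = growth of cultures given vehicle only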; conditions: S. cerevisiae sgs1 mgt1 strain, at 50.0 µM, stronger effect = higher value
How it was run: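 Inhibition of yeast growth, normalised to vehicle-treated controls, is reported for a strain bearing genetic alterations in DNA damage repair.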

[5] = NCI Yeast Anticancer Drug Screen. Data for the cln2 rad14 strain (AID 165);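 also: 0% = growth equal to vehicle treated cultures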; conditions: S. cerevisiae cln2 rad14 strain, at 50.0 µM, stronger effect = higher value
How it was run: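 Test compounds were added to cln2 rad14 yeast cultures; inhibition of growth was then determined by comparison with vehicle treatment.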

[6] = NCI Yeast Anticancer Drug Screen. Data for the bub3 strain (AID 167); conditions: S. cerevisiae bub3 mutant strain, at 50.0 µM, stronger effect = higher value
How it was run: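 Steps: expose the mutant yeast strain to compound; grow alongside vehicle-treated cultures; measure growth; express inhibition against the vehicle cultures.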

Measured: growth inhibition

Cc1cccc(-c2cc(Cl)c3cc(S(=O)(=O)F)ccc3n2)c1
inactive: [1] -1.1% | [2] -25.4% | [3] -33.4%

O=c1c2ccccc2[nH]c(=S)n1-c1cccc(Cl)c1
inactive: [1] 44.2% | [2] 16.1% | [3] 27.4%

CC(Cc1ccccc1)N(C)CC1C(=O)C2CCC1C2 (stereo not given)
inactive: [1] 10.5% | [2] -12.6% | [3] 6.25%

O=C1NC(=O)C(Cc2cccc(OCc3ccccc3)c2)C(=O)N1
inactive: [1] 20.1% | [4] -1.65% | [5] 5.1% | [6] 0.1% | [3] -52%

Cc1ccc(-c2cc(Cl)c3cc(S(=O)(=O)F)ccc3n2)cc1
inactive: [1] -4% | [2] -16.6% | [3] -9.1%

CC1(C)N=C(N/N=C/c2ccccc2)SP1(=O)NNc1ncccn1 (stereo not given)
inactive: [1] -7.85% | [4] -20.1% | [5] 2.35% | [6] 3.55% | [3] 1.25%

Cc1ccc(-n2c(=S)[nH]c3ccccc3c2=O)cc1
inactive: [1] -8.7% | [2] -7.95% | [3] -20.9%

O=C(/C=C/c1ccccc1)NCCc1cnc[nH]1
inactive: [1] 0.65% | [2] 1.55% | [3] 16.4%

Clc1cccc(NC2=NCCS2)c1
inactive: [1] -7.35% | [2] -32.6% | [3] -40.8%

COc1ccc(S(=O)(=O)F)cc1NC(=O)c1ccc2ccccc2c1O
inactive: [1] 6.4% | [2] 7.75% | [3] 41.6%

CCOC(=O)c1ccc2nc(-c3ccc(S(=O)(=O)F)cc3)cc(Cl)c2c1
inactive: [1] 12% | [2] -9.95% | [3] 23.5%

NC(=NC1CCCCCCCCCCC1)N[N+](=O)[O-]
inactive: [1] 36.1% | [2] 9.6% | [3] 12.3%

COc1ccc(CC[N+](C)(C)C)cc1
inactive: [1] -3.85% | [2] -2.5% | [3] 32.5%

COc1ccc(C(=O)OC2CC3CCC(C2)N3)cc1OC (stereo not given)
inactive: [1] 7.25% | [2] -19.8% | [3] 22.8%

c1ccc2c(c1)O[As](O[As]1Oc3ccccc3O1)O2
inactive: [1] -4.2% | [2] 4.75% | [3] 10.2%

CNCCc1ccc(O)c(O)c1
inactive: [1] -1.6% | [2] -13.2% | [3] -6.15%

COc1cccc(N=C(N)N[N+](=O)[O-])c1
inactive: [1] -13.2% | [2] -32% | [3] -7.25%

COc1ccccc1NC1=NCCS1
inactive: [1] 20.9% | [2] -12.9% | [3] 15.4%

Brc1ccc(C[N+]23CCN(CC2)CC3)cc1
inactive: [1] -14.2% | [2] -35.1% | [3] -16%

CSC(=S)NNC(=O)c1cccc(S(=O)(=O)F)c1
inactive: [1] -2.95% | [2] -8.8% | [3] 50.7%

CCOC(=O)/C(=C\c1ccc(Cl)cc1)[Se]c1ccccc1
inactive: [1] 56.9% | [2] 5.7% | [5] 20.6% | [6] 11.3% | [3] 43%

COc1ccc(-n2c(=S)[nH]c3ccccc3c2=O)cc1
inactive: [1] -10.5% | [2] -9.7% | [3] 4.8%

O=[N+]([O-])c1ccc(C[N+]23CCN(CC2)CC3)cc1
inactive: [1] 5.9% | [2] -16.7% | [3] 3.8%

O=C(CCN1CC=C(c2ccccc2)CC1)NCc1ccccc1
inactive: [1] 5% | [2] -6.8% | [3] 8.55%

C/C=C1\CN2CCC1CC2C(O)c1ccnc2ccc(O)cc12 (stereo not given)
inactive: [1] -3.6% | [2] -13.7% | [3] 32.2%

O=c1c2ccc(Cl)cc2[nH]c(=S)n1-c1ccc(Cl)cc1
inactive: [1] 10.1% | [2] -9.25% | [3] 11%

O=C(CBr)OCS(=O)(=O)O
inactive: [1] -15.2% | [2] -31.6% | [3] -6.2%

CN1CCN(c2ccc(Cl)cc2)CC1
inactive: [1] -5.85% | [2] -17.6% | [3] 0.7%

Source: PubChem BioAssay (NCI)
